Source: PubChem BioAssay
ERK EGF inh: qHTS Assay for Inhibitors of the ERK Signaling Pathway using a Homogeneous Screening Assay; Stimulation with EGF; Potency, µM (titrated, usually from 11.5 µM), for inactives: at the top dose activity change, negative = inhibition, hits mostly inhibitors; AID 1454, 2008; HEK293-V1b, EGF-stimulated phospho-ERK AlphaScreen; hit rate 0.41% among 130,000; active means well fitted inhibition curve with a large enough effect;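 further: plate controls were stimulated vehicle wells for no effect and unstimulated vehicle basal for full effect; nearly all actives have a fitted effect of over 55% in size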
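Cell line HEK293 (stable V1b), low serum overnight. Pretreatment: compound 30 min, 37C. EGF 25 nM, 5 min. Detection: SureFire AlphaScreen, 5 h RT. AC50 via standard Hill equation.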
* hit, by the source's call; ! = not active in a repeat; [ ] = dose if it differs, or a comment. This excerpt belongs to a sample that is enriched for hits. Potency means the concentration at half of the fitted maximal effect.

SMILES | ERK EGF inh
O=C(CN1CCN(S(=O)(=O)c2ccccc2)CC1)NC(=O)NCc1ccco1 | 6%[57.5 µM]
COc1cccc(-c2cc(=O)c3ccccc3o2)c1N | 5µM*!
N=C(C[C@@H](O)COc1ccccc1-c1ccccc1)N1CCCCC1 | -1%
CC(NC(=O)C12CC3CC(CC(C3)C1)C2)C(=O)N/N=C/C1=C(N2CCOCC2)C(=C\c2cccc([N+](=O)[O-])c2)/CC1 (stereo not given) | 19%
COCCCNC(=O)c1ccc2c3c(onc13)-c1ccccc1C2=O | 32µM*
CC(=O)N1C2(C=CC1(C)C(=O)NCc1ccc(C)o1)CCCCC2 (stereo not given) | 4%
O=C(Nc1cccc(F)c1)N1CCCC2(CCN(S(=O)(=O)c3ccccc3)CC2)C1 | 6%
O=C(O)c1ccc(Cl)c(S(=O)(=O)Nc2ccc3cn[nH]c3c2)c1 | 26%
OC(c1cc(-c2ccc(Cl)cc2)nc2ccccc12)C1CCCCN1 (stereo not given) | 32µM*
O=[N+]([O-])c1ccc(OCCO)c(P(=O)(c2ccccc2)c2ccccc2)c1 | 1%[57.5 µM]
O=C(NC(=S)Nc1ccc(CN2CCOCC2)cc1)c1ccc(-c2ccc(Cl)cc2)o1 | -1%[57.5 µM]
N=C(c1ccc([N+](=O)[O-])cc1)N1CCCCCC1 | -23%
Cn1cccc1/C=N/N1CCN(c2ccccn2)CC1 | 30%
CSc1ccc(C#N)cc1NC(=O)c1cccnc1Cl | -1%
CC(=O)/C(=N/Nc1ccccc1[N+](=O)[O-])N1CCCc2ccccc21 | 13µM*
COc1cc(CNC(=O)c2nc(Cn3nc(C)c(Br)c3C)no2)cc(OC)c1 | -6%
CN(C(=O)COC(=O)c1n[nH]c2ccccc12)c1ccccc1 | -9%
COc1ccc(C2CC(=O)Oc3c(C(CCN4CCN(c5ccccc5)CC4)c4ccc(N(C)C)cc4)c(OC)cc(OC)c32)cc1 (stereo not given) | 16µM*
COC(=O)COc1ccc2c(=O)c(-c3ccccc3)coc2c1 | 12%[57.5 µM]
Cc1nc2c(OCc3ccccc3)cccn2c1CC#N | 10%
O=C(Nc1cccc(Cl)c1)c1cc(N=Nc2ccc([N+](=O)[O-])cc2Cl)ccc1O | 14µM*
CC(C)=CCC/C(C)=C\COc1c2ccoc2cc2oc(=O)ccc12 | -3%
COc1ccc(OC)c2c1C(=O)C(Cl)=C(Cl)C2=O | 28µM*
CC(=O)NC(=S)Nc1ccccc1N1CCN(C(=O)c2ccccc2)CC1 | 32µM*
CCOC(=O)N1CCC(=NNc2nc3ccccc3s2)CC1 | 4%[57.5 µM]
SMILES | ERK EGF inh
COc1ccc(-c2nc(C#N)c(NCCc3ccccc3)o2)cc1 | 28µM*
COc1cccc2sc(Nc3nc4ccc(NC(C)=O)cc4s3)nc12 | 1%
Cc1ccccc1OCCN(C#N)c1nc(N(C)C)nc(N(C)C)n1 | 0%
O=C(c1cc(C(F)(F)F)cc(C(F)(F)F)c1)N1CCC[C@@]2(CCN(Cc3ccncc3)C2)C1 | 12%
O=C(Nc1ccc(N2CCN(c3ncccc3C(F)(F)F)CC2)nc1)c1cccs1 | 14µM*
CCC(=O)C(C(=O)OC)[C@H](CCc1ccccc1)NC(=O)OC (stereo not given in full) | -5%
CCCCN(C)c1c(N2CCC(C(=O)OCC)CC2)c(=O)c1=O | -2%[57.5 µM]
CCC1=C2CC[C@H]3C(=O)N(CC)C(=O)[C@H]3[C@H]2[C@@]2(Cc3ccccc3)C(=O)N(CCOC)C(=O)N2C1=O | -13%
COc1ccccc1CN1CCCC2(CCN(C(=O)c3ccncc3)CC2)C1 | -8%
OB(O)c1ccc(Cl)s1 | 0%
Cc1ccc(C)n1-c1ccc(N2CCOCC2)c([N+](=O)[O-])c1 | -5%[57.5 µM]
CCCn1c(-c2ccc(F)cc2)nc2c(NC(C)CCCN(CC)CC)nc(C)nc21 (stereo not given) | 6%
Cc1cccc(C(=O)Nc2ccc(C(=O)/C=C/c3cccnc3)cc2)c1 | -5%
COC(=O)c1ccc(C(NC(=O)OCc2ccccc2)/C(C)=C/[C@@H](C)C(=O)NCCN2CCOCC2)cc1 (stereo not given in full) | 11%
N#Cc1ccc(COn2nnc3ccccc32)cc1 | 6%
COc1cccc(-c2nc(NCCc3c[nH]c4ccc(OC)cc34)c3ccccc3n2)c1 | 25µM*
Cc1ccsc1/C=N/NC(=O)c1ccc(-n2cccc2)cc1 | 3%
CCN(CC)S(=O)(=O)c1ccc(Cl)c(NC(=O)COC(=O)c2cccn2C)c1 | 0%
Cn1nnnc1SCC(=O)N(C1CCCCC1)C1CCS(=O)(=O)C1 (stereo not given) | 3%
Cc1cc(Cl)c2ccccc2n1 | -2%
N=C(N)c1ccc(N2CCN(C3CCN(CC(=O)O)CC3)CC2)cc1 | 3%
COc1ccc(/C=N/Nc2nn3cnnc3c3ccccc23)cc1 | 5%[57.5 µM]
Cn1cc(/C=C2\SC(=O)N(c3ccc(O)cc3)C2=O)c2ccccc21 | 35µM*
COC(=O)CC1C2(C)CC34OC5(C)O[C@@]6(C7/C(=C(/O)C(C)C)C(=O)OC(c8ccoc8)[C@]7(C)C(OC(C)=O)C(OC(C)=O)[C@]6(O5)[C@@]13C)C(OC(C)=O)[C@]4(O)C2OC(=O)C(C)C (stereo not given in full) | 7%
CCC(C)C1=CC(=Nc2c(C)n(C)n(-c3ccccc3)c2=O)C=C(C(C)CC)C1=O (stereo not given) | 16µM*
SMILES | ERK EGF inh
COCCCNC(=O)c1cc2cc(Br)ccc2oc1=O | 6%
N=C1Sc2ccccc2C2=NCCCN12 | 7%
CCC1=C2CC[C@H]3C(=O)N(CC)C(=O)[C@H]3[C@H]2[C@@]2(Cc3ccccc3)C(=O)N(CC3CC3)C(=O)N2C1=O | -6%
CCCC[C@@H]1C[C@H]1[C@@H](NP(=O)(c1ccccc1)c1ccccc1)c1ccccc1OC | 8%
N#CCCS(=O)(=O)c1ccccc1 | -1%
C=CCC(O)(CC=C)C(C)N (stereo not given) | 4%
CC1=NN(c2ccccc2)C(=O)C1c1ccccc1 (stereo not given) | -10%
O=C1c2ccccc2C(=O)c2c([N+](=O)[O-])ccc(O)c21 | -14%[57.5 µM]
Cc1ccccc1-c1cc(Nc2ccc(F)cc2)ncn1 | 24%
CN(C)/C=C1/C(=O)N(c2ccc([N+](=O)[O-])cc2)N=C1c1ccccc1 | -6%
COc1ccc(-c2nc3cnc(OC)nc3n(C3CC3)c2=O)cc1 | -7%
CC(C)(C)C(=O)NC(NC(=O)C(C)(C)C)c1ccc([N+](=O)[O-])cc1 | -6%
O=C1C(Nc2ccccc2)=C(NS(=O)(=O)c2ccccc2)C(=O)c2ccccc21 | 3%
O=C(Nc1ccc(Cl)c(Cl)c1)c1ccc(Cl)c(Cl)c1 | -8%[57.5 µM]
FC(F)(F)c1ccccc1-n1ccnc1 | 4%
c1ccc(-n2nnnc2Sc2ncnc3sc4c(c23)CCCC4)cc1 | 0%
CN(C(=O)c1ccccc1C(=O)OCC(=O)NC(=O)NC(C)(C)C)C1CCCCC1 | -2%
CC(C)(C)C(=O)Cn1ncc(Br)c(Br)c1=O | -13%
CC(C)=CCC/C(C)=C/CC/C(C)=C/CSc1ccccc1C(=O)O | 10%
COc1ccc(-c2cn[nH]c2-c2ccc(OCc3ccccc3F)cc2O)cc1OC | 32µM*
CCn1c(SCC#N)nc2ccccc2c1=O | 8%[57.5 µM]
O=C(/C=C/c1ccc2c(c1)OCO2)NCCCN1CCOCC1 | -14%
